This passage reports growth results from PubChem BioAssay (NCI).

The panel holds about 83,000 compounds, 20% with a hit somewhere; the sample as a whole holds those more often.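 Values shown are percent growth following 48 h exposure of cells in 96-well plates to a single concentration of compound; below 10 was considered active.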 Unmarked numbers belong to inactive results. Calls of active or inactive are those of the source.

The first test relates to PC-3 prostate. Nature of the test: NCI-60 one-dose screen, 48 h (100 = growth as untreated, 0 = no growth, -100 = all killed). The following applies: 10 µM unless noted.
As to `Oc1c(Cl)cc(Cl)c2ccc(Cn3cc(-c4ccc(C(F)(F)F)cc4)nn3)nc12`, the growth is 74.6%.
With `O=C(NCCCCNC(=O)OCc1ccc2c(Cl)cc(Cl)c(O)c2n1)OCc1ccc2c(Cl)cc(Cl)c(O)c2n1`, the growth is 18.8%.
Still for that read-out and setting: the value for `CCN(CC)CCNC(=O)c1cn2ncnc(Oc3ccc(NC(=O)Nc4ccc(Cl)c(C(F)(F)F)c4)c(F)c3)c2c1C` was 7.99% (active).

A further test concerns SK-MEL-5 melanoma. The description is as above. The following applies: 10 µM unless noted.
With `COc1cc(OC)cc(C2=C3CC[C@@H]4[C@H](CC[C@]5(C)C(=O)CC[C@@H]45)C3=CC3C(O)c4cccnc4N4C(=O)COC234)c1` (stereo partly drawn), the growth is 98.1%.
Same read-out and setting: the value for `CC(=O)Cc1nsc(NC(=O)c2cc(-c3cc(Cl)cc(Cl)c3)oc2C)n1` was 99.9%; that for `CCOC(=O)c1cn2ncnc(Oc3ccc(NC(=O)NC4CCCCC4)c(Cl)c3)c2c1C` was 84.5%; that for `Cc1nnc(NC(=O)c2nc(S(=O)(=O)Cc3ccc(F)cc3)ncc2Cl)s1` was 98.9%.
Take `C#CCOc1ccc2ncnc(Nc3ccc(NC(=O)CCl)cc3)c2c1`: the growth is -90.6% (active).
With `CCOC(=O)C#Cc1c(C(=O)OCC)nnn1[C@@H]1O[C@H](CO)[C@H]2OC3(CCCCC3)O[C@H]21`, the growth was 96.2%.
For `C/C(=N/O)c1ccc(F)cc1`, the growth was 89.2%.
`CCOC(=O)Cn1c(O)c(N=Nc2ccc(S(N)(=O)=O)cc2)c2cc(Br)ccc21`: the growth is 88.3%.
The same measure, in the same setting: to `Cc1nc(N2CCOCC2)sc1S(N)(=O)=O` belongs 100%.
Same read-out and setting: the value for `COc1ccc(OC)c(C(=O)/C=C/c2cc3c(c(OC)c2OC)OCO3)c1` was 68.4%; that for `O=c1oc2ccccc2cc1C1=NN=C(SCc2ccccc2)SC1` was 100%; that for `COc1ccc(C(=S)N2CCN(c3ccccc3Cl)CC2)cc1OC` was 96.4%.
Same read-out and setting: the value for `Cc1ccc(/C=C2\CN(C(=O)OC(C)(C)C)C/C(=C\c3ccc(C)cc3)C2=O)cc1` was 78.9%; that for `O=C(Nc1nn(-c2ccc(Cl)cc2Cl)nc1-c1ccccc1)c1ccccc1` was 110%.
For the molecule `CCN(CC)c1ccc(/C=C/C(=O)c2ccc(Nc3nc(Nc4ccccc4)nc(Nc4ccccc4)n3)cc2)cc1`, the growth is 40.7%.
Same read-out and setting: the value for `COC(=O)[C@H]1CCCN1C[C@@H](O)CN1C(=O)/C(=C\c2cc(OC)c(OC)c(OC)c2)c2ccccc21` was 103%; that for `CN(C)c1ccc(Nc2cc(-c3cccc(OC(F)(F)F)c3)nc3ccc(N4CCCC4)cc23)cc1` was 96.3%; that for `O=C(Nc1cc(Cl)ccc1O)c1ccc(Nc2ccnc(C(F)(F)F)c2)cc1` was 47.1%.
As to `COc1cc(OC)c2sc(-c3ccc(-n4cncc4-c4ccc(OC)c(OC)c4)cc3)nc2c1`, the growth is 22.5%.
`O=C1c2cccnc2C(=O)c2c1c(C(=O)NCCCN1CCCCC1)c1ccccn21`: the growth is -99.5% (active).
Same read-out and setting: the value for `CCOC(=O)c1ccc2[nH]c(O)c(C(=Nc3ccc(N(C)C(=O)CN4CCN(C)CC4)cc3)c3ccccc3)c2c1` was -94% (active).
The same measure, in the same setting: the value for `CCN1C(=O)N(CC)C2C1NN=c1s/c(=C\c3cccc([N+](=O)[O-])c3)c(=O)n12` (stereo not drawn) was -5.71% (active).
On the same count and under the same terms, the value for `CC1=C(Nc2ccc(N3CCN(C)CC3)cc2)C(=O)c2cncnc2C1=O` was 81.5%.
As to `O=C1Nc2ccc(Br)cc2/C1=N/c1n[nH]c(=S)s1`, the growth was 97.6%.
Same read-out and setting: the value for `CCN(c1ccc(Cl)cc1)c1nc(-c2ccc([N+](=O)[O-])cc2)cs1` was 99.7%; that for `C=C(C)[C@@H]1CC[C@]2(C)[C@H](CC=C3[C@@H]4[C@H](C)[C@@H](C)CC[C@]4(CO)CC[C@]32C)[C@@]1(C)CCCN` was 67.1%.
On the same count and under the same terms, the value for `O=C(/C=C(/C=C/c1cccc2[nH]ccc12)OB(F)F)/C=C/c1cccc2[nH]ccc12` was -78.3% (active).
On the same count and under the same terms, the value for `CCN1CC(=O)N(/N=C2\C(=O)Nc3ccccc32)C1=S` was 79.4%; that for `CCN1CCN(c2cc(C(=O)Nc3nc(-c4cc(OC)c(OC)c(OC)c4)cs3)cc(C(F)(F)F)c2)CC1` was 53.7%; that for `COc1ccc(-c2nc(/C=C3\SC(=NCc4ccccc4)NC3=O)c3ccccn23)cc1` was -78.4% (active).
For `CCOC(=O)C(=Cc1cccc(Br)c1)C(=O)OCC`, the growth was 50.3%.
`N#CC1=C(N)Oc2c(sc3c(F)cccc23)C1c1ccc(F)cc1` (stereo not drawn): the growth is 22.3%.
As to `CCOc1nc(-c2ccccc2)cc2c(O)c(C(=O)NN)[nH]c(=O)c12`, the growth was 105%.
The same measure, in the same setting: to `O=C1c2cccc(NCCN=Cc3cc(O)ccc3O)c2C(=O)c2c(NCCN=Cc3cc(O)ccc3O)cccc21` belongs 4.84% (active).
Still for that read-out and setting: to `C=CCn1cc(-c2nc3ccccc3s2)c2cc(-c3ccc4c5c(cccc35)C(=O)N(N)C4=O)ccc21` belongs 96.5%; to `CCOC(=O)CNP(=O)(OC[C@@H](Cc1ccccc1)NC(=O)c1cc2ccccc2s1)Oc1ccccc1` (stereo partly drawn), 88.2%.
As to `CCC(=C(c1ccc(OCCN2CCCC2)cc1)c1ccc(OCCN2CCCC2)cc1)c1ccc(Cl)cc1`, the growth was -83.4% (active).
For the molecule `Oc1c(Cl)cc(Cl)c2ccc(Cn3cc(-c4ccc(C(F)(F)F)cc4)nn3)nc12`, the growth is 98.8%.
The same measure, in the same setting: to `O=C(NCCCCNC(=O)OCc1ccc2c(Cl)cc(Cl)c(O)c2n1)OCc1ccc2c(Cl)cc(Cl)c(O)c2n1` belongs -46.4% (active).
For `CCN(CC)CCNC(=O)c1cn2ncnc(Oc3ccc(NC(=O)Nc4ccc(Cl)c(C(F)(F)F)c4)c(F)c3)c2c1C`, the growth is -20.3% (active).
